From ChEMBL document CHEMBL3988442, “University of Dundee, Small-Polar-MMV Screening Library” (2021) come the findings set out here.

Holding throughout (design): scale not given: direction of the effect not stated beside the values
Test [1] addresses Protein translocase subunit SecA (Escherichia coli (strain K12)) (UniProt P10408). In words: Assay to Identify E. coli SecA ATPase Inhibitors. The note with it: 30 µM. In kind it is functional.
Test [2] concerns the target T1, Ubiquitin-activating enzyme e1, putative (Leishmania donovani (strain BPK282A1)) (UniProt E9BSI1).
T1 sequence (whole entry): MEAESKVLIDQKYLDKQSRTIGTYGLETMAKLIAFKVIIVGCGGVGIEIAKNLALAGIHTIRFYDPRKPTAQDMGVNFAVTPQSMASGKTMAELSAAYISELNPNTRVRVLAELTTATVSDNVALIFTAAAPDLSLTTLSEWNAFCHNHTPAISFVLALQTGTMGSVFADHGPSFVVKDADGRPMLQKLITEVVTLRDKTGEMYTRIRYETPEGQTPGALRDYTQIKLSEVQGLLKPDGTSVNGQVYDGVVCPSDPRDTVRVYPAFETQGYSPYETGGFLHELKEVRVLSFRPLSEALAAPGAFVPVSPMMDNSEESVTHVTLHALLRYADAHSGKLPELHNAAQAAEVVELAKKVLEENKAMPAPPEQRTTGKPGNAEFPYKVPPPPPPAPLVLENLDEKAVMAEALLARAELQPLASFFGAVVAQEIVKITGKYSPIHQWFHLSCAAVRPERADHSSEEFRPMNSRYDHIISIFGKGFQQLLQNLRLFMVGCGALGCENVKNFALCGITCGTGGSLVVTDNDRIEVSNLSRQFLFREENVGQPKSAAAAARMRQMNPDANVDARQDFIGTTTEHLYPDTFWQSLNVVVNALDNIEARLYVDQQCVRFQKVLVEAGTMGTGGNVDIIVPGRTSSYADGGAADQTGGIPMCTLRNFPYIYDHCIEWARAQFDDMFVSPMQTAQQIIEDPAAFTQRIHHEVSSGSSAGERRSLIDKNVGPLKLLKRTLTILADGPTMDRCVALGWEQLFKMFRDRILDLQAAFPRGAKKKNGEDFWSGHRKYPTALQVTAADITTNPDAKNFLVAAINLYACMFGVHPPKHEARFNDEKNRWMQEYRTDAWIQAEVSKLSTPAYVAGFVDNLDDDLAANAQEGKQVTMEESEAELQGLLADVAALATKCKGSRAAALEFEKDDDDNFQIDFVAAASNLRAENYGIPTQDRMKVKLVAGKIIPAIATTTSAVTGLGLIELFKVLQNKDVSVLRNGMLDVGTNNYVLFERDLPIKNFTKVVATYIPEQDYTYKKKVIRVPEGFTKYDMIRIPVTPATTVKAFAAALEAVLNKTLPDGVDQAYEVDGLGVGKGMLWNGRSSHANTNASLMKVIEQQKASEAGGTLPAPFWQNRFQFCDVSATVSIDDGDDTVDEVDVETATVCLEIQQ
Briefly: Leishmania donovani Ubiquitin Activating Enzyme (LdE1). In kind it is functional. The note with it: 30 µM.

The target in test [3] is AMP-activated protein kinase, AMPK (Homo sapiens) (UniProt P54646+O43741+P54619+Q9UGJ0+Q9Y478+Q13131+Q9UGI9). In words: AMP-dependent Kinase enzyme assay. An in vitro enzyme assay that detects ADP turnover that is directly proportional to AMPK activity. This uses naive AMPK that is activated during the assay with MK-8722. It counts as functional. The conditions noted are these: 30 µM.

The target of test [4] is Sialic acid-binding Ig-like lectin 9 (Homo sapiens) (UniProt Q9Y336). Briefly: Hs-Siglec9 ALPHAscreen SOP 20170721. The note with it: 10 µM.
Chain of Sialic acid-binding Ig-like lectin 9 (Homo sapiens) (Q9Y336 whole entry): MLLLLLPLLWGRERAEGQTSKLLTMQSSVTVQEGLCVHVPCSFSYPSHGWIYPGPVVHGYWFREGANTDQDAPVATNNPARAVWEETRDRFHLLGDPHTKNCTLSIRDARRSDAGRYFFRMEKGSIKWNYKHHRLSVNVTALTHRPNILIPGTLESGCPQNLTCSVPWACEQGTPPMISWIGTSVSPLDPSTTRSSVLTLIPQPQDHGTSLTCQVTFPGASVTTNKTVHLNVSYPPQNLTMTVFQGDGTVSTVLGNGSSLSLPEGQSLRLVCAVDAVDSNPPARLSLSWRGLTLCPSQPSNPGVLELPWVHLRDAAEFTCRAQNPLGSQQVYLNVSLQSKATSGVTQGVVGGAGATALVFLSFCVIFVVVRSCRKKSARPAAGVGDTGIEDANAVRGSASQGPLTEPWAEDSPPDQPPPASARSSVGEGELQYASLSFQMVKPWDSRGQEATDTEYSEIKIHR
The subject of test [5] is Trypanosoma cruzi. Briefly: Trypanosoma cruzi phosphomannomutase and mannose-1-phosphate guanylyltransferase assay. It counts as functional. The conditions noted are these: 10 µM.
The target in test [6] is T2, Arginase-2, mitochondrial (Homo sapiens) (UniProt P78540).
T2 sequence (whole entry): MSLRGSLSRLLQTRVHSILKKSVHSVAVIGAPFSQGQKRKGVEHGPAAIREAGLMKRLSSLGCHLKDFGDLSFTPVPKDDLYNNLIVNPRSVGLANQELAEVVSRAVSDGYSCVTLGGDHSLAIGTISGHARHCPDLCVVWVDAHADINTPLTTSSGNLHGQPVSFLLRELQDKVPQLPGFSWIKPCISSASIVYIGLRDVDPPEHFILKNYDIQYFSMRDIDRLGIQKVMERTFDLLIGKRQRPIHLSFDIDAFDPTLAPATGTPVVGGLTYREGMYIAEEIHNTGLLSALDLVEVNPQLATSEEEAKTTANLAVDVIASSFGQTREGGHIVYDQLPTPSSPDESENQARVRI
In words: in vitro enzyme assay to detect the production of urea directly proportional to the activity of Arginase II. Further: in the data most compounds retested in dose-response had high values. The note with it: 33.3 µM. It counts as functional.

Test [7] deals with T3, Proteasome subunit beta (Trypanosoma cruzi) (UniProt O96673).
T3 sequence (whole entry): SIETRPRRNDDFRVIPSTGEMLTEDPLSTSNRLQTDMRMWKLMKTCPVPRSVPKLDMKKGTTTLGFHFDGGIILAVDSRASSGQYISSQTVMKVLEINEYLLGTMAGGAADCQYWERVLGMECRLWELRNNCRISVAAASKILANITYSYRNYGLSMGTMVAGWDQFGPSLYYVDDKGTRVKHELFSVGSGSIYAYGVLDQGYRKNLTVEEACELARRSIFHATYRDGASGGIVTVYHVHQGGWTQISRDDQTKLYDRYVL
Briefly: Trypanosoma cruzi proteasome chymotrypsin-like activity (TcProtChymo) assay. Further: in the data most compounds retested in dose-response had high values. It counts as functional. The conditions noted are these: 9.37 µM.

Test [8] is filed under the species Homo sapiens. In words: To identify inhibition of the IFN signalling (Jak-Stat) pathway via expression of an eGFP reporter gene under the control of an IFN-stimulated response element (ISRE) containing MxA promoter. It counts as functional. The note with it: 30 µM.
The target in test [9] is T4, Tyrosyl-tRNA synthetase, putative (Trypanosoma cruzi (strain CL Brener)) (UniProt Q4DSP6).
T4 sequence (whole entry): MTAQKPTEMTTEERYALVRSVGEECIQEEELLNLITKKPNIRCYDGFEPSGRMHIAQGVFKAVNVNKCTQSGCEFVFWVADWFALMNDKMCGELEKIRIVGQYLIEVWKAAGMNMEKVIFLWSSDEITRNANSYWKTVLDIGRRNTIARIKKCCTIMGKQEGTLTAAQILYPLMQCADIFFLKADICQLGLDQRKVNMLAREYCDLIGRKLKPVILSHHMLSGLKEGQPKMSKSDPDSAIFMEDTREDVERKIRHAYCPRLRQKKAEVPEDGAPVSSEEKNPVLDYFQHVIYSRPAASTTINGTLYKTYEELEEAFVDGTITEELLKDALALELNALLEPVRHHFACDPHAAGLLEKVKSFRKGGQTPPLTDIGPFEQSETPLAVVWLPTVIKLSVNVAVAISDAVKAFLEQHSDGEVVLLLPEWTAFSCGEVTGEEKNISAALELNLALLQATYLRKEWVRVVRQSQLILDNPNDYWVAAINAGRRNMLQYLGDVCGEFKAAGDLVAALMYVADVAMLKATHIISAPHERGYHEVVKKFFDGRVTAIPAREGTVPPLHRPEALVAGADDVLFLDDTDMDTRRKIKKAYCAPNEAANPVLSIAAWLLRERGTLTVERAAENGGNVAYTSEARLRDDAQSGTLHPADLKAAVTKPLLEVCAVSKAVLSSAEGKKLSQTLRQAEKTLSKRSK
Briefly: Trypanosoma cruzi tyrosyl tRNA synthetase (TcYRS) _High Tyrosine SOP. Further: in the data most compounds retested in dose-response had high values. It counts as functional. The note with it: 30 µM.

Test [10] has as its target T4, Tyrosyl-tRNA synthetase, putative (Trypanosoma cruzi (strain CL Brener)). Briefly: Trypanosoma cruzi tyrosyl tRNA synthetase (TcYRS) SOP. In kind it is functional. The note with it: 30 µM.
Test [11] has as its target Chromo domain-containing protein 1 (Saccharomyces cerevisiae (strain ATCC 204508 / S288c) (Baker's yeast)) (UniProt P32657). Briefly: ScCHD-1 Enzyme Inhibition Assay. Further: in the data most compounds retested in dose-response had high values. The conditions noted are these: 30 µM. In kind it is functional.

Molecules are shown by their SMILES. For some of these results: Results with a measured potency or affinity are listed apart.

Chain of Protein translocase subunit SecA (Escherichia coli (strain K12)) (P10408 whole entry): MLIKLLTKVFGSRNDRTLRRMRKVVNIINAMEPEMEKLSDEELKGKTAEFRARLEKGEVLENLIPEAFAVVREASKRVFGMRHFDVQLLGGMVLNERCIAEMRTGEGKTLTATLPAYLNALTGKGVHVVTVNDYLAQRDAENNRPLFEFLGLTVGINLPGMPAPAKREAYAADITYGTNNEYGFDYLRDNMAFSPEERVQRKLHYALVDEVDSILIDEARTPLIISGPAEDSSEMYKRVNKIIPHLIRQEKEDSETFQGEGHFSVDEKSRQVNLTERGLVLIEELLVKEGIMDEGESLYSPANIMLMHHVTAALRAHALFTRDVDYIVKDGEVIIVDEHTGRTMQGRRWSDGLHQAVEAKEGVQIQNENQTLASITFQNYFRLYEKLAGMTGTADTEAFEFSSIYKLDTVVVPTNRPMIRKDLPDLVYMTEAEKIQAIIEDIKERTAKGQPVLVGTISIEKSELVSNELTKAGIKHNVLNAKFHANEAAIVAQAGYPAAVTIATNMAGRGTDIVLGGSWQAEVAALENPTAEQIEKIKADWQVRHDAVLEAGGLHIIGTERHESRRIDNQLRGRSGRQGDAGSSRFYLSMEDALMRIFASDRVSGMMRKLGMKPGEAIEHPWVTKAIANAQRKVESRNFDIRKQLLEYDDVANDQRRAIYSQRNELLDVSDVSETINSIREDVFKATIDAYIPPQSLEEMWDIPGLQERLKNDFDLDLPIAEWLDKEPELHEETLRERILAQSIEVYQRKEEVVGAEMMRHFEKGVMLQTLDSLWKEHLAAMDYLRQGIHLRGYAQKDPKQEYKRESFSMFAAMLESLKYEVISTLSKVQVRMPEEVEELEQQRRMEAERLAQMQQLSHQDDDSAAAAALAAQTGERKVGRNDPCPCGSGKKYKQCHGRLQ
Chain of Chromo domain-containing protein 1 (Saccharomyces cerevisiae (strain ATCC 204508 / S288c) (Baker's yeast)) (P32657 whole entry, the tested form may be a part): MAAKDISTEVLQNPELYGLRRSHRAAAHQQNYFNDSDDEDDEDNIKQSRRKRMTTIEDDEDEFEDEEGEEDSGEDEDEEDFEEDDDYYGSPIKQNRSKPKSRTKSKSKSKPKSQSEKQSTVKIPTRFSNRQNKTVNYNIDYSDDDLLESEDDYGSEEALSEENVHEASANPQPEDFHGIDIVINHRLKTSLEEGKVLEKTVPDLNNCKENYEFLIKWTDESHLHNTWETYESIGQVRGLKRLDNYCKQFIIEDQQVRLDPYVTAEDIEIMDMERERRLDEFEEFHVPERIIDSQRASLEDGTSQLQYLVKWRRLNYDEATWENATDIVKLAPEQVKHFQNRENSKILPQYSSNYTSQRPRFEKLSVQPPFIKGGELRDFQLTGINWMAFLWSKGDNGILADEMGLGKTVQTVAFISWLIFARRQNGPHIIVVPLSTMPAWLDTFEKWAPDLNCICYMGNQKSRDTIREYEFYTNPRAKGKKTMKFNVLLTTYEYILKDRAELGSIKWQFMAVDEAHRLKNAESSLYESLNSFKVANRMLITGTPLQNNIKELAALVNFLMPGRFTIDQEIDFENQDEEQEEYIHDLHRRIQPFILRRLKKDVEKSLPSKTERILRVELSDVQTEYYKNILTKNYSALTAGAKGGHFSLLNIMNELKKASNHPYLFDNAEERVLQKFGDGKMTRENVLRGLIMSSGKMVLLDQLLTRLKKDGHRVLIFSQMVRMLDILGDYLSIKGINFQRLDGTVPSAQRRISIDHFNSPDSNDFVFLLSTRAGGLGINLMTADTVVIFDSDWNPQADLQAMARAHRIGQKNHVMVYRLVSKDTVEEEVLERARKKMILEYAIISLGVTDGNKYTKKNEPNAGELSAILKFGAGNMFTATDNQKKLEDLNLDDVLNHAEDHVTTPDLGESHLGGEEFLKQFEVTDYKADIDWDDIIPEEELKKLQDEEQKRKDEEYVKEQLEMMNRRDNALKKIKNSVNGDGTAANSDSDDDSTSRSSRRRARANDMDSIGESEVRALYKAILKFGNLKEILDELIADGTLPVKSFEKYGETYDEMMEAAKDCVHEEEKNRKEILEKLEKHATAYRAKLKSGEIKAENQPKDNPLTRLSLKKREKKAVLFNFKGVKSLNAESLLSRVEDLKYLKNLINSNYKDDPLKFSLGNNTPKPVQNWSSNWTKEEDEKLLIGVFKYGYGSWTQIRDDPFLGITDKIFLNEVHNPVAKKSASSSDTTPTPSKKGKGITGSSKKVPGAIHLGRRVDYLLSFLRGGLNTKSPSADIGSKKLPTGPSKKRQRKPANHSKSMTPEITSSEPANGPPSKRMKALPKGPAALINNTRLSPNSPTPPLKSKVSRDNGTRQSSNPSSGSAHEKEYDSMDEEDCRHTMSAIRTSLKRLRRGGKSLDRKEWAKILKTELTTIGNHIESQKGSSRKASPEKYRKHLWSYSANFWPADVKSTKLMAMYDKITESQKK

Turning to `CCc1noc(C)c1C(=O)N1CCCC1c1c(C)nn(C)c1OC` (stereo unspecified), the Percent Effect in [1] was -2.91%; in [2] it was -2.53%; in test [3], 2.09%; in test [4], 2.98%; in test [5] it was 2.36%; in [6], -3.42%. Moreover, the Percent Effect in test [7] was -3.03%; in test [8] it was -17.3%; in test [9], 1.48%; in test [10], 1.27%; in [11], 0.826%.

As for `CNc1oc(-c2cc(S(=O)(=O)N3CCCCCC3)c(C)o2)nc1C#N`, the Percent Effect in test [1] is -5.54%; in test [2], -9.33%; in test [3] it was 2.78%; in [4], 2.42%; in [5], 5.5%; in test [6] it was -3.35%. Besides, the Percent Effect in test [7] was 11.3%; in [8], 8.06%; in test [9] it was 1.06%; in test [10] it was 10.3%; in test [11] it was -7.07%.

As to `O=C(Cc1ccsc1)N1C[C@@H]2CN(Cc3ccoc3)CCO[C@@H]2C1`, the Percent Effect in [1] was -1.51%; in test [2], 0%; in test [3], 4.82%; in test [4], 8.18%; in test [5], 1.86%; in test [6] it was 0.955%. The Percent Effect in test [7] was 14.6%; in test [8], -8.8%; in test [9], 0%; in [10], 7.69%; in test [11], 11.3%.

`CCC(O)CNC(=O)c1coc(COc2ccc3sc(C)nc3c2)n1` (stereo unspecified): the Percent Effect in [1] was -6.39%; in [2], -2.74%; in [3] it was -4.19%; in test [4] it was -4.04%; in [5], -0.392%; in test [6], -2.73%. For the same compound, the Percent Effect was 0.71% in [7]; 50% in [8]; -1.07% in [9]; 0% in test [10]; 2.81% in test [11].

As to `Cc1noc(NC(=O)c2ccc(Br)cc2)n1`, the Percent Effect in [1] was -5.08%; in test [2] it was 26.3%; in test [3] it was -4.88%; in test [4], 4.49%; in test [5], 6.44%; in [6] it was 1.44%. The Percent Effect is 16.3% in test [7]; 70% in test [8]; 8.37% in test [9]; 28.4% in test [10]; -5.14% in test [11].

For `Cc1cnn(CC2CCCCN2C(=O)c2ccc3nnc(C)n3c2)c1` (stereo unspecified), the Percent Effect in test [1] is 3.48%; in [2], 13%; in [3] it was -0.0421%; in [4], -9.14%; in [5], -4.6%; in test [6], -1.9%. Besides, the Percent Effect in test [7] is 15.9%; in test [8] it was 21%; in [9], 5.71%; in [10] it was 18.8%; in [11], -5.8%.

`O=C1COC2(CCN(Cc3ccoc3)CC2)CN1c1ccsc1`: the Percent Effect is 0.00228% in test [1]; 18.7% in test [2]; 6.94% in [3]; -2.69% in [4]; -0.591% in [5]; 1.63% in test [6]. Moreover, the Percent Effect in test [7] is 14.4%; in test [8], -27.3%; in [9] it was 7.45%; in [10], 11.5%; in [11] it was -2.01%.

Consider `CCc1nccn1C1CCCN(C(=O)c2ccc3[nH]cnc3c2)C1` (stereo unspecified), for which the Percent Effect in test [1] was -7.22%; in test [2] it was 2.63%; in test [3], 2.64%; in test [4], 2.2%; in test [5], 5.36%; in [6], 1.18%. Further, the Percent Effect in [7] was 9.3%; in test [8], 7.56%; in [9] it was 8.51%; in test [10], 10.4%; in test [11], -0.611%.

Turning to `Cc1nc(CCNC(=O)N2CCC(Cc3cnn(C)c3)C2)cs1` (stereo unspecified), the Percent Effect in [1] is -5.52%; in [2] it was 2.63%; in test [3], 9.75%; in test [4], 4.12%; in test [5], -0.682%; in [6] it was 116%. Besides, the Percent Effect was 19.9% in [7]; -10.1% in test [8]; 2.13% in test [9]; 5.2% in [10]; -2.02% in [11].

As for `CCn1c(N)nc2cc(C(=O)NCCc3sccc3C)cnc21`, the Percent Effect in test [1] was -4.71%; in test [2], -2.74%; in test [3], 1.2%; in test [4], 24.5%; in [5], 5.29%; in [6] it was -2.73%. For the same compound, the Percent Effect in [7] is 28.6%; in test [8] it was 8.68%; in test [9], 3.23%; in [10] it was 20%; in test [11] it was -6.44%.

Consider `COc1ccccc1CC1CCCN(CC(N)=O)C1` (stereo unspecified), for which the Percent Effect in [1] was -0.0936%; in test [2], 7.79%; in test [3], 0.0164%; in test [4], 9.64%; in [5], 0.0979%; in [6], 2.32%. In addition, the Percent Effect in test [7] is -0.889%; in [8] it was -0.966%; in [9], 2.86%; in [10], 9.41%; in [11] it was -6.07%.
